Assay [1] in a line: small molecules captured by biotinylated probe aFSTL3 – biochemical, small-molecule microarray, fluorescence 635/667, stem cell growth factor project, primary screen (AID 1064).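 Note: measures binding of the biotinylated anti-FSTL3 antibody to printed compounds.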 Conditions: higher = more signal.
Assay [2] can be described thus: binders from COS7 lysate, DM2A8 probe, primary screen, torsin A project, cell lysate, small-molecule microarray, fluorescence 635/667 (AID 1065). Conditions: higher = more signal, COS7 lysate expressing mutant human TOR1A.
The nature of assay [3]: small molecules captured by biotinylated probe aFGF2 – biochemical, small-molecule microarray, fluorescence 635/667, stem cell growth factor project, primary screen (AID 1067).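 Note: measures binding of biotinylated aFGF2 protein to printed compounds on slides; z-score merges feature fluorescence and signal-to-noise across triplicate slides.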 Particulars: higher = more signal.
A short description of assay [4]: small molecules captured by biotinylated probe aFGF10 – biochemical, small-molecule microarray, fluorescence 635/667, stem cell growth factor project, primary screen (AID 1071).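 Note: score merges 667 nm spot intensity and signal to noise from triplicate slides.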 Particulars: higher = more signal.
Assay [5] deals with Neurogenic locus notch homolog protein 2 (Homo sapiens) (UniProt Q04721). In words: small molecules binding Notch2 protein – biochemical, small-molecule microarray, 635 nm fluorescence, stem cell growth factors, primary screen (AID 1073). Particulars: higher = more signal.
Assay [6] has as its target Pro-neuregulin-1, membrane-bound isoform (Homo sapiens) (UniProt Q02297). The assay can be described thus: small molecules binding neuregulin-1 protein – biochemical, small-molecule microarray, fluorescence 635/667, psychiatric disease protein project, primary screen (AID 1075).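 Note: score combines 667 nm spot fluorescence with signal to noise.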 Particulars: NRG1 binding, 635 nm fluorescence, higher = more signal.
In assay [7] the test system is Neuregulin-1 EGF-like domain. In words: small molecules binding NRG1 EGF domain – biochemical, small-molecule microarray, 635 nm fluorescence, primary screen (AID 1081).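 Note: binding of the protein to compounds printed on small-molecule microarray slides.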 Conditions: higher = more signal.
A short description of assay [8]: FRG1 expression reporter modulators in myotubes – cell-based, C2C12 myotubes, firefly/Renilla luciferase, luminescence, FRG1 inhibition for FSHD, primary screen (AID 1084). Particulars: FRG1 promoter luciferase, higher = more signal, called active from +8 up or from −8 down.
Assay [9] is described as follows: small molecules captured by biotinylated probe aFST – biochemical, small-molecule microarray, fluorescence 635/667, stem cell growth factor project, primary screen (AID 1086).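 Note: score merges 667 nm fluorescence with signal-to-noise of each printed compound spot.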 Particulars: higher = more signal.
A short description of assay [10]: binders of probe aHhip on microarray, primary screen, stem cell growth factor project, biochemical, small-molecule microarray, fluorescence 635/667 (AID 1087).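 Note: score merges spot fluorescence at 667nm with spot signal to noise ratio.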 Conditions: higher = more signal.
The subject of assay [11] is PRMT1 (protein arginine N-methyltransferase 1). In words: small molecules binding arginine methyltransferase PRMT1 – biochemical, small-molecule microarray, 635 nm fluorescence, primary screen (AID 1088).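 Note: binding of Prmt1 protein to compounds spotted on small-molecule microarray slides.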 Particulars: higher = more signal.
The nature of assay [12]: growth effects on S. cerevisiae YJM789 – YJM789 clinical isolate, OD600, 24 h, basal, primary screen (AID 1089).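 Note: growth of clinical yeast isolate S. cerevisiae YJM 789 seeded 1000 cells per well; test concentration not given here.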 Conditions: higher = more signal, called active from +8 up or from −8 down.
The nature of assay [13]: S. pombe growth modifiers, basal conditions – strain 972, OD600, 24 h, no modulator, primary screen (AID 1090).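 Note: basal condition with compound alone and no growth modifier present; test concentration not given here.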 Conditions: S. pombe 972 growth, higher = more signal, called active from +8 up or from −8 down.
Assay [14] is described as follows: budding yeast growth modifiers under rapamycin – strain BY4716, OD600, 96 h, primary screen (AID 1091). Note: test concentration not given here. Conditions: S. cerevisiae BY4716 + rapamycin, higher = more signal, called active from +8 up or from −8 down.
Assay [15] has as its target Torsin-1A-interacting protein 2 (Homo sapiens) (UniProt Q8NFQ8). The assay can be described thus: small molecules binding lysate-expressed LULL1 – cell lysate, human LULL1 lysate, 635/667 nm fluorescence, primary screen (AID 1092).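 Note: probe is lysate of COS7 cells overexpressing human LULL1; score merges per-feature 667 nm fluorescence with signal-to-noise.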 Particulars: small-molecule microarray, hLULL1 lysate binding, 635 nm fluorescence; higher = more signal.
Assay [16] in a line: optical density change of DRC41 E. coli – strain DRC41, OD650, 24 h, E. coli filamentation project, primary screen (AID 1093).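 Note: MC1000 strain lacking acrAB efflux and sulA so SOS filamentation is blocked; test concentration not given here.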 Particulars: E. coli DRC41 growth, higher = more signal, called active from +8 up or from −8 down.
Assay [17] is described as follows: probe aLefty2 binding to arrayed compounds – biochemical, biotinylated probe, 635/667 nm fluorescence, primary screen (AID 1094).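 Note: score merges spot fluorescence near 667 nm with spot signal-to-noise ratio.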 Conditions: small-molecule microarray, higher = more signal.
Assay [18] concerns Noggin (protein binding on small-molecule microarray). The assay can be described thus: small molecules binding Noggin protein – biochemical, 635/667 nm fluorescence, primary screen (AID 1095).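 Note: score merges 667 nm feature fluorescence with signal to noise over triplicate slides.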 Conditions: 635 nm fluorescence, higher = more signal.
Assay [19] concerns the target Neurogenic locus notch homolog protein 3 (Homo sapiens) (UniProt Q9UM47). In words: small molecules binding NOTCH3 protein – biochemical, 635/667 nm fluorescence, primary screen (AID 1096). Conditions: small-molecule microarray, 635 nm fluorescence, higher = more signal.
Assay [20] in a line: probe aEGFR binding to arrayed compounds – biochemical, biotinylated probe, 635/667 nm fluorescence, primary screen (AID 1097).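 Note: probe is a biotinylated anti-EGFR antibody binding compounds printed on slides; score combines fluorescence near 667 nm and signal to noise of each spot.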 Particulars: small-molecule microarray, higher = more signal.

Values joined by “and” are separate entries in the source; they are usually repeats but may differ in a detail not shown here. Equal values may be shown once. Active and inactive are the calls of the source.

Chain of Torsin-1A-interacting protein 2 (Homo sapiens) (Q8NFQ8 whole entry, looked up): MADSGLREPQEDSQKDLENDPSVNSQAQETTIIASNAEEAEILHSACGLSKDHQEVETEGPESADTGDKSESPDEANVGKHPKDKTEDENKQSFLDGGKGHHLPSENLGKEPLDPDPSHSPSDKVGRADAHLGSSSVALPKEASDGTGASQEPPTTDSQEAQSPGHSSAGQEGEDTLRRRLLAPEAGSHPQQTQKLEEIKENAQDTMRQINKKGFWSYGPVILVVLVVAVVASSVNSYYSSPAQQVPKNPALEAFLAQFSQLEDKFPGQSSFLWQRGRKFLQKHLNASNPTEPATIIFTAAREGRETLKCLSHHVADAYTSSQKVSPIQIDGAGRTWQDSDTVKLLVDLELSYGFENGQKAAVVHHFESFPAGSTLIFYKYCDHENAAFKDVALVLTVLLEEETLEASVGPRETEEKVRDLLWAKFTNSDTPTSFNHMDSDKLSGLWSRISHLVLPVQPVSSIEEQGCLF
Chain of Neurogenic locus notch homolog protein 3 (Homo sapiens) (Q9UM47 whole entry, looked up): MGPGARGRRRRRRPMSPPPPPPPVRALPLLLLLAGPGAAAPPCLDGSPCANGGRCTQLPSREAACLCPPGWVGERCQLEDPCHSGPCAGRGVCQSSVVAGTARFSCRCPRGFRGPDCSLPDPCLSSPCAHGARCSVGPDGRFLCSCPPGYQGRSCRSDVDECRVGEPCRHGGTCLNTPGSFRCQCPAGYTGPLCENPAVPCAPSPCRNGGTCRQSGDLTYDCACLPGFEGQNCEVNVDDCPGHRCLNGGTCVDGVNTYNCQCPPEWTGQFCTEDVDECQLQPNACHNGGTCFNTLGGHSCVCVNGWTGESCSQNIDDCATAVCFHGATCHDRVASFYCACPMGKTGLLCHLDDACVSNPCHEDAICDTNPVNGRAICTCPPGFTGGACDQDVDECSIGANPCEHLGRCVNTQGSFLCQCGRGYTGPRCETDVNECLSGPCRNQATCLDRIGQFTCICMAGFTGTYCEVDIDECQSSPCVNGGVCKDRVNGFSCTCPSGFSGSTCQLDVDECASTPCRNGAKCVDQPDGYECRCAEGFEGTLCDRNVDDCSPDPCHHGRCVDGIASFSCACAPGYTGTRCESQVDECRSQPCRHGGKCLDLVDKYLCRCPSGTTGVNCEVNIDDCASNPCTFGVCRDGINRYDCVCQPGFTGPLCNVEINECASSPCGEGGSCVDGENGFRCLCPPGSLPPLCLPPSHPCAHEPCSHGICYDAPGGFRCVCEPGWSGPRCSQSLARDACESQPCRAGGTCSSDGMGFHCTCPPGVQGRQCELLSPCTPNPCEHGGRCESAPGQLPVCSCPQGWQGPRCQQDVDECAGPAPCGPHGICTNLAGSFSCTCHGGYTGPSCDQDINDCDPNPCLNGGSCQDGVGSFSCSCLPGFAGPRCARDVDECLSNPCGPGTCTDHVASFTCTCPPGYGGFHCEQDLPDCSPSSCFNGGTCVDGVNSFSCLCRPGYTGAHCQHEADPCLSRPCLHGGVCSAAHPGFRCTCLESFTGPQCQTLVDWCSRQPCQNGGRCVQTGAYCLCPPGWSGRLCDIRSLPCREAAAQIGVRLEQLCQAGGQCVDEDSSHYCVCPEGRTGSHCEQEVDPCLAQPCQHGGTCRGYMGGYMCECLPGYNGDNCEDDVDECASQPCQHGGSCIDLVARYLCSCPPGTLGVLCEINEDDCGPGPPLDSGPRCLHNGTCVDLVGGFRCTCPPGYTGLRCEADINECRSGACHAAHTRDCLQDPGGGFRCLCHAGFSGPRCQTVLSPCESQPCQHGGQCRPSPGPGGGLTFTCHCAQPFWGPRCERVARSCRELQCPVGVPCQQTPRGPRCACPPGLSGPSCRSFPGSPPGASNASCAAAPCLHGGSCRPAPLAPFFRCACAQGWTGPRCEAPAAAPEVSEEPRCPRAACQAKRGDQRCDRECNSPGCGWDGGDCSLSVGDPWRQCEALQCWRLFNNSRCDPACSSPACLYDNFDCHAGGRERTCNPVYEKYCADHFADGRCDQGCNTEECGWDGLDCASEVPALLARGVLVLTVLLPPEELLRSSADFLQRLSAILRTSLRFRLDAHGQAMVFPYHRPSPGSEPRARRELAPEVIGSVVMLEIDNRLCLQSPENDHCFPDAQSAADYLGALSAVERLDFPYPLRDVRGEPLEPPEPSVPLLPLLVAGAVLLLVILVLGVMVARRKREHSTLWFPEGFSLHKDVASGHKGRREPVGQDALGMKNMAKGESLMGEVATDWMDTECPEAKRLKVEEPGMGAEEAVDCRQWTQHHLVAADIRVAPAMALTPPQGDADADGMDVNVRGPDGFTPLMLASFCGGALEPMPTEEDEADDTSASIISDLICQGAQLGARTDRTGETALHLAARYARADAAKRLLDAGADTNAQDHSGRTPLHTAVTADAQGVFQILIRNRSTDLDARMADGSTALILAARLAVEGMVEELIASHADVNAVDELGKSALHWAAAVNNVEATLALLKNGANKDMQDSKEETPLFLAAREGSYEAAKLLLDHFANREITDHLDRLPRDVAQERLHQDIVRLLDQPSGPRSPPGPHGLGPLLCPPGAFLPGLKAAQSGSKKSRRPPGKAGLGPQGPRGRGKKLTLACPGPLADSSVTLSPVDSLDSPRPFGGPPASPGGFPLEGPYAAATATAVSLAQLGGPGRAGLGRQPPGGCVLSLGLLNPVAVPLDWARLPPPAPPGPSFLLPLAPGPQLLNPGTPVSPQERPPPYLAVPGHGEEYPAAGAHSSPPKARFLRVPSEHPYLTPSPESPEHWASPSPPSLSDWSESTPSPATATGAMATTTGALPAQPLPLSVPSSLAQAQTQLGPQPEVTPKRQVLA
Chain of Pro-neuregulin-1, membrane-bound isoform (Homo sapiens) (Q02297 whole entry, looked up, the tested form may be a part, canonical isoform): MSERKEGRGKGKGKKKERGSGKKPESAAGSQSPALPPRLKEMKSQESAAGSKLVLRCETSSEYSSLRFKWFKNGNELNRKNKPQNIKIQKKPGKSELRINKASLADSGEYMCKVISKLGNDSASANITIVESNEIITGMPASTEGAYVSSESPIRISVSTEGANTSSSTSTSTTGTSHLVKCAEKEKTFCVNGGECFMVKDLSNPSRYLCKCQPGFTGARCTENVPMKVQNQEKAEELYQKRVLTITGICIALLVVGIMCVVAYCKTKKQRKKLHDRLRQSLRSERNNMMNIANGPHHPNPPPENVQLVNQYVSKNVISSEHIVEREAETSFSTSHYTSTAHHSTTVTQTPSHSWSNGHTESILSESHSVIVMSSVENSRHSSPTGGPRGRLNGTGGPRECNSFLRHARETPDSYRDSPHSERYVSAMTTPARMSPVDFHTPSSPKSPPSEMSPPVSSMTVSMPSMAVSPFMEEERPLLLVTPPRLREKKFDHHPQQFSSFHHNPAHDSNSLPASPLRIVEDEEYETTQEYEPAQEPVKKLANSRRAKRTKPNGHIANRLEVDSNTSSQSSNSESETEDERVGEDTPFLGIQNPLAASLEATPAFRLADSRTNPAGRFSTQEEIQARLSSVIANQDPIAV

With `COC(=O)C1=C(C)N(Cc2ccccc2)[C@]23O[C@](C(=O)OC)(C(=O)N2[C@@H]1c1ccccc1)[C@H]1CCCC(=O)[C@H]13`, the composite z-score in assay [1] was 0.0353 and -0.148; in assay [2], 0.383 and 1.06; in [3], -0.0333 and -0.0507; in assay [4], 0.513 and 0.359; in [5] it was 1.15 and 0.327; in assay [6], 1.21 and -0.23. For the same compound, the composite z-score is 0.636 and -0.133 in [7]; 0.395 and 0.0869 in assay [9]; 0.186 and -0.236 in assay [10]; -0.0081 and 0.249 in [11]; 0.164 and -0.142 in assay [15]; -0.102 and -0.132 in assay [17]. The composite z-score in assay [18] was 0.0709 and 0.413; in assay [19] it was 0.31 and 0.604; in [20], 0.173 and -0.0497. In addition, the z-score in assay [8] is -1.02 (inactive) and 0.357 (inactive); in [12], 0.563 (inactive) and 0.21 (inactive); in [13], -1.79 (inactive) and -1.07 (inactive); in [14], -1.95 (inactive) and -0.557 (inactive); in assay [16], 0.302 (inactive) and -0.824 (inactive).
In the case of `C[C@@]1([C@@H](NC(=O)Cc2ccccc2)c2ccc(-c3ccccc3)cc2)C[C@H]1C1CCCCC1`, the composite z-score is 1.12 and 2.03 and -0.0771 in assay [1]; 0.528 and 0.149 and 0.36 in assay [2]; 0.611 and 0.674 and -0.218 in assay [3]; 0.602 and 0.59 and 0.392 in assay [4]; 0.866 and 0.815 and 0.536 in assay [5]; 1.41 and 0.96 and 0.841 in [6]. Moreover, the composite z-score in assay [7] is 0.911 and 0.56 and 0.909; in [9] it was 0.57 and 2.41 and 1.59; in assay [10], 0.319 and 2.76 and -0.609; in assay [11] it was 0.314 and 0.316 and 0.125; in assay [15], -0.331 and 2.71 and 2.97; in [17], 0.586 and 1.19 and -0.294. For the same compound, the composite z-score was -0.0626 and -0.481 and -0.08 in assay [18]; 0.444 and 0.213 and 0.544 in assay [19]; 0.0843 and 0.812 and -0.116 in assay [20]. For the same compound, the z-score was -1.2 (inactive) and -0.806 (inactive) and 1.29 (inactive) in [8]; 0.375 (inactive) and 0.029 (inactive) and 0.56 (inactive) in [12]; -6 (inactive) and -0.107 (inactive) and 1.45 (inactive) in [13]; -0.167 (inactive) and 0.998 (inactive) and 2.36 (inactive) in assay [14]; -1.16 (inactive) and -0.413 (inactive) and -1.74 (inactive) in [16].
For the compound `COC(=O)c1c2oc(c1C(=O)OC)C(=O)N[C@@H](Cc1ccccc1)Cn1cc(nn1)C1(CCCCC1)NC(=O)N[C@H](CO)CC2`, the composite z-score was 0.345 and -0.428 in assay [1]; -0.946 and -0.603 in assay [2]; -0.0558 and -0.0752 in assay [3]; 0.866 and 0.262 in assay [4]; 0.395 and 0.428 in assay [5]; 1.23 and 0.0012 in [6]. Also, the composite z-score in assay [7] was 1.31 and 0.747; in assay [9], 0.247 and 0.182; in assay [10] it was -0.0346 and -0.13; in assay [11], 1.43 and 0.951; in [15], 2.52 and 0.978; in assay [17], 0.558 and 0.72. The composite z-score was 1.57 and 0.416 in assay [18]; 0.971 and 0.57 in [19]; 0.0408 and -0.0697 in assay [20]. The z-score in assay [8] was -0.818 (inactive) and -1 (inactive); in assay [12], 0.168 (inactive) and 0.611 (inactive); in assay [13] it was -0.79 (inactive) and -0.186 (inactive); in assay [14], -0.427 (inactive) and -0.2 (inactive); in assay [16] it was 2.09 (inactive) and 1.21 (inactive).
For the compound `COC(=O)[C@@]1(Cc2ccc(OC)cc2)[C@H]2c3cc(C(=O)N(C)C)n(Cc4ccc(O)c(OC)c4)c3C[C@H]2CN1C(=O)c1ccccc1`, the composite z-score in [1] was 0.332 and 0.233; in assay [2], 0.703 and 0.13; in assay [3] it was -0.169 and 0.176; in assay [4], 0.123 and 1.17; in assay [5] it was 1.64 and 1.68; in assay [6] it was 2.15 and 1.85. Further, the composite z-score in assay [7] is 1.32 and 1.22; in [9], 0.808 and 1.15; in [10], 0.329 and 0.483; in [11], -0.406 and 0.571; in assay [15], 3.65 and 3.34; in [17], 0.437 and 0.261. Besides, the composite z-score in [18] was 0.219 and 0.19; in assay [19], 0.807 and 1.07; in [20] it was 0.0395 and 0.0354. The z-score is 2.53 (inactive) and -0.466 (inactive) in assay [8]; 0.403 (inactive) and -0.731 (inactive) in [12]; 1.08 (inactive) and 1.73 (inactive) in assay [13]; 0.374 (inactive) and 2.03 (inactive) in assay [14]; 0.151 (inactive) and 0.266 (inactive) in assay [16].
For the compound `C=C[C@H](C)[C@@H](O)c1ccc(OCCO)cc1`, the composite z-score is 0.535 and 0.672 in [1]; -0.549 and -0.859 in assay [2]; -0.215 and -0.188 in [3]; -0.907 and -0.473 in assay [4]; -1.9 and -0.991 in [5]; -0.612 and 0.783 in assay [6]. The composite z-score in assay [7] is -0.0529 and 0.395; in assay [9], -0.552 and -0.723; in assay [10], -0.204 and -0.0393; in assay [11], -0.269 and 0.62; in [15], -0.982 and 0.448; in [17], -0.184 and -0.0816. Besides, the composite z-score in assay [18] was -0.565 and -0.187; in assay [19], -0.956 and -0.773; in assay [20], -0.403 and -0.216. Moreover, the z-score in assay [8] was 1.94 (inactive) and 2.3 (inactive); in assay [12] it was -0.766 (inactive) and 0.227 (inactive); in assay [13] it was -0.467 (inactive) and -0.537 (inactive); in assay [14], -0.647 (inactive) and 0.024 (inactive); in assay [16], 0.158 (inactive) and -0.18 (inactive).
